Assay outcomes deposited in PubChem by National Center for Advancing Translational Sciences (NCATS).
Only some compounds are listed: those with a hit (about 19% of all), similar ones and a draw of the others.
Giardia kill: Giardia lamblia killing. Giardia lamblia trophozoite viability. 340,000 compounds, 0.15% hits. activity change, % at 7.66 µM, hits read low. AID 540267; in the data active means activity change below about -80%; inconclusive means between about -30% and that limit;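 further: parasites exposed to compound for two days anaerobically before the ATP read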
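Trophozoites 100 cells/well + cpd; 48 hrs, 37 deg C, anaerobic. ATPLite 1-Step added, 15-30 min RT, luminescence read (ATP-based viability).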
IL1B secr inh: inflammasome signaling inhibition, IL-1 beta readout; activity change, % at 57.5 µM; 360,000 compounds, 4.7% hits; THP-1 LPS/ATP IL-1B secretion, AlphaLISA, 16 h; hits give low values; AID 743279; in the data active means activity change below about -50%; inconclusive means mostly about -30% to -49%
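THP-1 cells pretreated 1 hr with compounds (up to 57.5 uM final), then stimulated with LPS (250 ng/mL final) plus ATP (1.25 mM final); secreted IL-1B measured by AlphaLISA after 16 hr, decreased signal indicating inhibition.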
DT40 TDP1 no CPT: qHTS for Inhibitors of human tyrosyl-DNA phosphodiesterase 1 (TDP1): qHTS in cells in absence of CPT; AID 686978, 2013; DT40 Tdp1-/- hTDP1 cells, no CPT, ATP luminescence, 48 h; Potency, µM (top dose mostly 46.2 µM), without a hit: at the highest dose activity change, negative = growth inhibition, hits mostly inhibitors; 420,000 compounds, 15% hits; further: potency means the concentration at half of the fitted maximal effect; nearly all actives have a fitted effect of over 55% in size
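Chicken DT40 Tdp1-/- cells stably complemented with human TDP1 were seeded at 400 cells/well with DMSO in place of 20 nM camptothecin. After compound pinning, cells grew at least 48 hr at 37 °C; viability read by CellTiter-Glo luminescence.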
ELG1 DNA repair: blocks ELG1-dependent DNA repair in HEK293T cells; HEK293T ELG1-luciferase reporter, luminescence, 16 h; DNA damage induced by 5-fluorouridine; 330,000 compounds, 2.3% hits; Potency, µM (highest dose often 46.1 µM), inactives show top-dose activity change, negative = inhibition, most hits filed as inhibitors; AID 504467; further: potency means the concentration at half of the fitted maximal effect; nearly all actives have a fitted effect of over 55% in size
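Luminescence from the luciferase reporter, measured 30 min after ONE-Glo reagent at room temperature, was the read-out. Beforehand, 2,000 cells per well were exposed for 16 hr at 37 °C to 5-fluorouridine together with compound or vehicle.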
TDP1 cell CPT: growth inhibition of DT40 Tdp1-/-;hTDP1 cells with camptothecin (screen for TDP1 inhibitors). Potency, µM (top dose mostly 46.2 µM), without a hit: top-dose activity change, negative = growth inhibition, usual class: inhibitors. AID 686979. 420,000 compounds, 12% hits. chicken DT40 Tdp1-/-;hTDP1 cells + 20 nM CPT, ATP luminescence, 48 h; further: potency means the concentration at half of the fitted maximal effect; nearly all actives have a fitted effect of over 55% in size
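Chicken DT40 Tdp1-/- cells stably complemented with human TDP1 were seeded at 400 cells/well in medium containing 20 nM camptothecin, exposed to pin-transferred compounds, and grown at 37 °C for at least 48 hr. Viability was read as ATP luminescence.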
TDP1 block: blocks human tyrosyl-DNA phosphodiesterase 1; Q9NUW8; AID 485290; Potency, µM (series often up to 130 µM), for inactives: top-dose activity change, negative = inhibition, hits mostly inhibitors; recombinant TDP1, AlphaScreen DNA substrate cleavage; 350,000 compounds, 0.28% hits; further: potency means the concentration at half of the fitted maximal effect; nearly all actives have a fitted effect of over 40% in size
Target sequence (Q9NUW8 whole entry, looked up): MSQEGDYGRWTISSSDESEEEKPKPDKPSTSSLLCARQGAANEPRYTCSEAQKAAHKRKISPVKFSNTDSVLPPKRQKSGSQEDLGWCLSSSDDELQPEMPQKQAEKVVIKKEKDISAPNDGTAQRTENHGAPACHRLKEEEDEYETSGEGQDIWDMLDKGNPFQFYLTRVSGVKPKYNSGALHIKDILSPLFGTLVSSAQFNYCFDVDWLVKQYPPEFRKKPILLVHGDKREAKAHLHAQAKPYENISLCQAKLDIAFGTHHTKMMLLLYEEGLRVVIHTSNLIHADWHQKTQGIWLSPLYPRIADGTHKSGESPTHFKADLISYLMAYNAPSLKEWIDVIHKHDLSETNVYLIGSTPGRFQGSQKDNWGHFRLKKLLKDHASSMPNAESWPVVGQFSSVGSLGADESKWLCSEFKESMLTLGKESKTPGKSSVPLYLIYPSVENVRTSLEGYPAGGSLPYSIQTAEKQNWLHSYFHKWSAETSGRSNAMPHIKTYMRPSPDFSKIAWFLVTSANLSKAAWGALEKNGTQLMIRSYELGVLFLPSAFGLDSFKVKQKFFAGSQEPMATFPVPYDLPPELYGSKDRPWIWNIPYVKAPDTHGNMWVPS
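Steps: enzyme plus compound, 15 min RT; add biotin/phosphotyrosine-FITC oligonucleotide (15 nM final), react 5 min; add donor/acceptor beads (10 ug/ml final), 10 min; read AlphaScreen. Tdp1 at 1 nM final.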
Numbers without * were called inactive; ? = inconclusive; / = no result given; [ ] = dose if it differs, or a comment. Unless noted, the call rests on the fitted dose curve; in most records, active means well fitted curve in the direction sought with a large enough effect; inconclusive means small, poorly fitted or top-dose-only effect, or another doubt; inactive means no such curve, though single readings can be large; an effect the other way counts as inactive or inconclusive. On the % scale 0 is the no-effect control and ±100 the full control effect.

SMILES	Giardia kill	IL1B secr inh	DT40 TDP1 no CPT	ELG1 DNA repair	TDP1 cell CPT	TDP1 block
COC(=O)/C(C)=C/CC12OC(C)(C)C3CC(C=C4C(=O)c5cc6c(c(CCC(C)(C)Cl)c5OC431)OC1(C)CCC(=C(C)C)C6C1)C2=O (stereo not given)	/	/	-8%	/	2%	-8%[56.1 µM]
O=C(COC(=O)c1ncc(Cl)c(Cl)c1Cl)NC(=O)c1ccccc1	-10	2	-2%	?	23%	-8%[0.505 µM]
COc1cc(OC)c(OC)cc1C=Cc1ccc2ccccc2n1	/	-19	15µM*	/	16µM*	/
Nc1nonc1-c1nc2ccccc2n1CC(=O)Nc1ccc(F)cc1	/	/	9.2µM*	/	15µM*	/
COc1ccc(Cn2c(=O)c3oc4ccccc4c3n(CC(=O)Nc3cc(C)cc(C)c3)c2=O)cc1	/	/	-1%	/	-7%	3%
COc1ccc(-c2cc3nc(C)cc(N4CCN(C(=O)c5ccoc5)CC4)n3n2)cc1	/	?	21µM*	/	18µM*	/
COc1ccc(N(C(=O)CCl)C(C(=O)NCCc2ccccc2)c2cccs2)cc1 (stereo not given)	6	-108*	4.1µM*	?	4.6µM*	1%
CCOC(=O)c1cn(Cc2cccc(Cl)c2)c2cc(C)nn2c1=O	-9	5	-23%	-14%	?	3%
CCc1noc(C)c1C(=O)Nc1nc(-c2ccc(OC)cc2)cs1	5	32	13µM*	-9%	?	/
CCc1ccc(C2c3c(oc4ccc(F)cc4c3=O)C(=O)N2c2nc(C)c(C(=O)OC)s2)cc1 (stereo not given)	/	/	7%	/	0%	4%
O=C(Nc1ccc(CN2CCOCC2)cc1)c1ccc(-c2ccc(Br)cc2)o1	3	-79*	18µM*	18µM*	16µM*	11%
Cc1ccc(S(=O)(=O)N2CCN(C(=O)[C@H](Cc3ccccc3)NC(=O)c3ccco3)CC2)cc1	25	11	?	/	?	/
CC(C)(C)N1C(=O)c2ccc(C(=O)NCc3ccco3)cc2C1=O	-22	-58*	?	8%	-28%	7%
Cc1ccc(C2C3C(=O)N(c4ccc(C)cc4)C(=O)C3N3CCCN23)cc1 (stereo not given)	9	14	-12%	-14%	-7%	4%
Cc1c(Cl)cccc1NC(=O)CCS(=O)(=O)c1cccc2nsnc12	/	/	?	/	15µM*	3%
O=C(Nc1cc(=O)[nH]c(=O)[nH]1)c1cc(Cl)ccc1Cl	1	59	4.1µM*	?	3.3µM*	1%
O=C(CN1C(=O)COc2ccc(S(=O)(=O)N3CCCCCC3)cc21)N1CCN(c2ccc(F)cc2)CC1	/	/	21µM*	/	23µM*	12%
Cc1ccc(NC(=O)CN2C(=O)CCc3cc(S(=O)(=O)N4CCOCC4)ccc32)cc1N(C)C	/	/	3%	/	-8%	9%
CCc1cccc(CC)c1NC(=O)c1c(C)oc2ccc(O)c(CN3CCOCC3)c12	/	/	?	/	?	1%
Cc1ccc(-c2cc(-c3ccc(C)o3)nc(N)c2C#N)cc1	-9	-6	?	?	15µM*	8%
CC1(C)OC(=O)C2(Cc3cc([N+](=O)[O-])ccc3N3CCCCC32)C(=O)O1 (stereo not given)	-12	/	-2%	/	?	/
Cc1ccccc1CNC(=O)c1ccc(Cn2c(SCc3cccc(F)c3)nc3cccnc32)cc1	/	/	15µM*	/	15µM*	2%
COc1ccc(CNC(=O)Cc2ccc(NC(=O)C3=C(C)OCCS3)cc2)cc1	?	49	2.1µM*	?	2.3µM*	/
CC(=O)c1ccc(N2CCN(S(=O)(=O)c3c(C)[nH]c(C)c3C(=O)N3CCCCC3)CC2)cc1	-6	-15	-2%	28%	-10%	2%
O=C(Nc1cccc(C(=O)N2CCCc3ccccc32)c1)c1ccccc1	8	6	21µM*	-30%	?	/
SMILES	Giardia kill	IL1B secr inh	DT40 TDP1 no CPT	ELG1 DNA repair	TDP1 cell CPT	TDP1 block
CCN(CC)C(=O)Oc1ccc2ccccc2c1Br	13	-60*	?	?	-6%	-7%
COC(=O)C[C@H]1CC[C@H](NS(=O)(=O)c2cn(C)cn2)[C@@H](CO)O1	/	2	16%	/	-4%	/
Nc1ccc(N2CCOCC2)c(S(=O)(=O)Nc2cc(Cl)ccc2Cl)c1	3	38	1%	8%	-2%	8%
COC(=O)CC1(C(=O)OC)Oc2ccc(Br)cc2C(=O)N1c1cccc(Cl)c1Cl (stereo not given)	12	19	6.5µM*	?	3.7µM*	-4%
O=[N+]([O-])c1ccccc1Nc1c2ccccc2nc2ccccc12	-15	7	?	-13%	21µM*	1%
CCOC(=O)N1CCN(C(=O)c2cccc(S(=O)(=O)Nc3ccc(Br)cc3)c2)CC1	12	9	?	-2%	-29%	2%
COc1ccc(CNC(=O)c2c(Nc3ccccc3C)sc(C(=O)c3ccccc3)c2N)cc1	/	/	5.2µM*	/	?	12%
COC(=O)c1ccc(Cn2nnc3c(=O)[nH]c(C4CCN(S(=O)(=O)c5ccc(F)cc5)CC4)nc32)cc1	30	13	?	-7%	0%	3%
Cc1ccccc1-c1nc(S(=O)(=O)c2ccc(Cl)cc2)c(NCCN2CCOCC2)o1	7	-52*	?	-23%	?	8%
O=C(CC[C@H]1O[C@@H](n2cnc3c(NC(=O)c4ccccc4)ncnc32)[C@H](O)[C@@H]1O)NCCCN1CCCC1=O	/	4	2%	/	8%	/
CC(/C=C\C=C\c1ccccc1)=N\NC(=O)c1cncc(Br)c1	-18	0	7.3µM*	?	7.3µM*	5%
